Laboratory results: PubChem BioAssay (NCI)
About 83,000 compounds went through this panel and 20% of them were active in at least one assay; those are over-represented in the sample as a whole.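 Plates (96-well) were seeded with cells, treated with compound at one concentration, and incubated for 48 hours before percent growth was determined.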 Values without a mark were called inactive. Calls of active or inactive are those of the source. The calls were made as follows: active = growth percent below 10; inactive = the rest.

Tests used:
Experiment in all cases: NCI-60 one-dose screen, 48 h (100 = growth as untreated, 0 = no growth, -100 = all killed)
Details in all cases: 10 µM unless noted
[1] = test system: HCT-15 colon
[2] = test system: HT29 colon
[3] = test system: SNB-75 CNS
[4] = test system: SNB-19 CNS
[5] = test system: U251 CNS
[6] = test system: PC-3 prostate
[7] = test system: SK-MEL-5 melanoma
[8] = test system: LOX IMVI melanoma
[9] = test system: SK-MEL-28 melanoma
[10] = test system: SK-MEL-2 melanoma
[11] = test system: EKVX NSCLC
[12] = test system: SN12C renal
[13] = test system: UO-31 renal
[14] = test system: TK-10 renal
[15] = test system: ACHN renal
[16] = test system: CAKI-1 renal
[17] = test system: CCRF-CEM leukemia
[18] = test system: MOLT-4 leukemia
[19] = test system: A498 renal
[20] = test system: UACC-62 melanoma

| SMILES | growth [1] | growth [2] | growth [3] | growth [4] | growth [5] | growth [6] | growth [7] | growth [8] | growth [9] | growth [10] | growth [11] | growth [12] | growth [13] | growth [14] | growth [15] | growth [16] | growth [17] | growth [18] | growth [19] | growth [20] |
| --- | --- | --- | --- | --- | --- | --- | --- | --- | --- | --- | --- | --- | --- | --- | --- | --- | --- | --- | --- | --- |
| CC1(C)CC[C@]23CC[C@]4(C)[C@H](CC[C@@H]5[C@@]6(C)CCCNC(C)(C)[C@@H]6CC[C@]54C)[C@H]2[C@H]1OC3 | -63.7% (active) | -49.4% (active) | 3.81% (active) | -20.2% (active) | -75.6% (active) | -10.7% (active) | -7.69% (active) | -94.9% (active) | 27.7% | 10.5% | 23.2% | 17.7% | 2.86% (active) | 0.422% (active) | -88.3% (active) | -92% (active) | -6.07% (active) | -32.7% (active) |  |  |
| COc1ccccc1/C=C1\Oc2cc(OCCN3CCCC3)ccc2C1=O | 39.4% | 14% | 90.5% | 88.9% | 76.1% | 83% | 87.2% | 68.1% | 91.8% | 106% | 85.9% | 88.8% | 66.3% | 97.9% | 94.2% | 94.3% | 54.7% |  |  |  |
| COc1cccc(-c2ccc3c(c2)NC(=O)/C3=C\c2ccc[nH]2)c1 | 20.7% | 23.6% | 44% | 81.6% | 83.5% | 70.1% | 11% | 50.5% | 70.7% | 52.7% | 26.1% | 69.2% | 52.7% | 27.1% | 40.2% | 28.3% | 19% | 34.4% |  |  |
| O=C(Cn1c(C(=O)c2ccccc2)nc2ccccc21)c1ccc(F)cc1 | 44.4% | 23.3% | 48.4% | 74.5% | 55.1% | 78.2% | 60.7% | 61.3% | 54% | 60.7% | 83.2% | 77.9% | 80.6% | 67.7% | 95.8% | 42.6% | 57.1% | 21.3% | 86.5% |  |
| COc1ccc(CC(C)=C(c2ccc(OCCN3CCCCCC3)cc2)c2ccc(OCCN3CCCCCC3)cc2)cc1 | -95.9% (active) | -85% (active) | -92.9% (active) | -95% (active) | -91.4% (active) | -87.2% (active) | -97.9% (active) | -100% (active) | -99.1% (active) | -82.2% (active) | -93.6% (active) | -92.4% (active) | -98.8% (active) | -87.3% (active) | -100% (active) |  | -57.9% (active) | -67.5% (active) |  | -97.1% (active) |
| CC1(C)NCCC[C@]2(C)[C@H]3CC(=O)[C@H]4[C@@H]5C[C@](C)(CO)CC[C@]5(C)CC[C@@]4(C)[C@]3(C)CC[C@@H]12 | 98.9% | 69.8% | 78.1% | 99.4% | 91.4% | 83.5% | 98.3% | 97.1% | 105% | 99.5% | 96.9% | 101% | 95.5% | 100% | 102% | 81.6% | 93.1% | 67% | 100% |  |
| O=C1Nc2cc(-c3cccc([N+](=O)[O-])c3)ccc2/C1=C/c1ccc[nH]1 | 28% | 91.1% | 64.6% | 101% | 98.8% | 86.8% | 70.3% | 90% | 106% | 88.1% | 29.8% | 101% | 68.6% | 65.6% | 92.3% |  | 91.5% | 97.4% |  | 83.9% |
| Cn1c2ccccc2c2c3c(c4c5ccccc5n(C)c4c21)C(=O)OC3 | 96.7% | 105% | 68.1% | 92.7% | 104% | 90.6% | 93.5% | 88.2% | 120% | 107% | 88.1% | 92.3% | 61% | 135% | 87.3% | 82.6% | 98.4% | 89.7% |  |  |
| C/C(=N\NC(=O)CSc1nc2ccccc2c(=O)n1Cc1ccc(S(N)(=O)=O)cc1)c1ccc(F)cc1 | 96.9% | 94.7% | 98.5% | 102% | 103% | 102% | 105% | 97.6% | 117% | 111% | 90.9% | 101% | 84.5% | 102% | 105% |  | 106% | 107% |  | 102% |
| COC(=O)N[C@H]1CCc2c(Cl)c(OC)c(OC)c(OC)c2-c2ccc(SC)c(=O)cc21 | 9.73% (active) | 13% | 28% | 26.3% | 21.5% | 21.1% | -37.4% (active) | 13.3% | 60.8% | 42.4% | 47.8% | 21.1% | 22.7% | 45.9% | 30.9% |  | 1.53% (active) | 3.99% (active) |  | 36.9% |
| Cc1cc2cc3ccc(N(C)C)cc3nc2cc1N | 19.4% | -37.3% (active) | -11.5% (active) | -4.5% (active) | -2.3% (active) | 12.7% | -0.276% (active) | -53.7% (active) | -68.5% (active) | -20.2% (active) | -7.41% (active) | -26% (active) | 19.1% | 9.89% (active) | 0.143% (active) | 30.5% | 5.51% (active) |  | -2.05% (active) |  |
| CC(=O)c1cc2c(N)c(C(=O)Nc3cccc4ccncc34)sc2nc1C | 87.1% | 104% | 97.7% | 95.4% | 101% | 80.7% | 64.7% | 102% | 91.1% | 78% | 91.5% | 99.9% | 88.2% | 99% | 102% |  | 101% | 88.7% |  | 69.9% |
| COc1cc2c(=O)n(CCN)c3c4cc5c(cc4ccc3c2cc1OC)OCO5 | -75.5% (active) | -89.8% (active) | 43.7% | -67.1% (active) | -74.4% (active) | -60.1% (active) | -78.8% (active) | -76.7% (active) | -71.2% (active) | 47.2% | 52.7% | -69.3% (active) | -84.8% (active) | 42.7% | -10.5% (active) | 18.6% | -19% (active) | -26% (active) |  |  |
| CC(Sc1nc2sc3c(c2c(=O)n1-c1ccc(Cl)cc1)CCCC3)C(=O)Nc1nc(-c2ccc(Br)cc2)cs1 (stereo not given) | 95.4% | 94.7% | 95.9% | 96.6% | 97.2% | 95.6% | 97.4% | 96.3% | 105% | 101% | 90.1% | 96.8% | 81.5% | 99.5% | 106% |  | 105% | 94.1% |  | 88.9% |
| Oc1cccc(CCc2ccc(Oc3cc(CCc4cccc(O)c4)cc(O)c3O)cc2)c1 | 39.1% | 99.2% | 72.8% | 89% | 74.5% | 63.5% | 70.2% | 62.7% | 88.6% | 84.1% | 85.1% | 67.9% | 36.4% | 111% | 77.1% | 52.7% | 24.1% | 18% | 95.2% |  |
| Cc1cc2nc3c4cc(C=O)ccc4n(CCN(C)C)c3nc2cc1C | 2.81% (active) | 6.7% (active) | 28.2% | 28.1% | 16.8% | 15.5% | 6.63% (active) | -40.5% (active) | 37.1% | 11.7% | 25.4% | 20.5% | -28.6% (active) | 23.2% | -15% (active) | 3.46% (active) | 21.7% | 9.19% (active) |  |  |
